For 26 compounds, Potency results are on record in PubChem BioAssay (NCATS).

Molecules are shown by their SMILES. Several values for one entry are separate records, joined by “and”; a condition that tells them apart may be missing. Equal entries are not always repeated. Inconclusive results are not listed. Activity calls are given as the source filed them. Unless noted, calls come from the whole dose curve; as a rule, active = well fitted curve in the direction sought with a large enough effect; inconclusive = small, poorly fitted or top-dose-only effect, or another doubt; inactive = no such curve, though single readings can be large; an effect the other way counts as inactive or inconclusive.

Assay [1] concerns the target Cytochrome P450 2D6 (Homo sapiens) (UniProt P10635). Nature of the assay: Cytochrome P450 family 2 subfamily D member 6 (CYP2D6) small molecule antagonists: luciferase biochemical (cell-free) qHTS assay (AID 1645840; active = well fitted curve in the direction sought with a large enough effect in the repeat runs; an effect the other way counts as inactive or inconclusive; note: nearly all actives have a fitted effect of over 55% in size). A digest of the protocol:
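P450-Glo CYP2D6 system: proluciferin substrate converted by enzyme to luciferin, read by luminescence proportional to activity. Enzyme-substrate mix with compound 10 min at room temperature, then NADPH regeneration 1 h before detection reagent.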
In general terms: In qHTS, concentration-response curves come from the screen itself.

Assay [2] deals with Cytochrome P450 2C9 (Homo sapiens) (UniProt P11712). In words: Cytochrome P450 family 2 subfamily C member 9 (CYP2C9) small molecule antagonists: luciferase biochemical (cell-free) qHTS assay (AID 1645842; active = well fitted curve in the direction sought with a large enough effect in the repeat runs; an effect the other way counts as inactive or inconclusive; note: nearly all actives have a fitted effect of over 55% in size). A digest of the protocol: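 P450-Glo CYP2C9 system: proluciferin substrate with enzyme in mix containing 0.4% BSA, 10 min at room temperature, then NADPH regeneration solution added and incubated 1 h at 37C. Detection reagent stopped reaction; luminescence read after 20 min as RLU.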

Assay [3] is described as follows: Primary qHTS for inhibitors of nuclear receptor binding SET domain protein 2 (NSD2) in an isogenic RCH-ACV NSD2 p.E1099K mutant (9B) (AID 1645876). Note: nearly all actives have a fitted effect of over 70% in size.
Assay [4] in a line: Primary qHTS for inhibitors of nuclear receptor binding SET domain protein 2 (NSD2) in an RCH-ACV wild type WT cells (2C) (AID 1645877). Note: nearly all actives have a fitted effect of over 70% in size.
Potency is the fitted concentration of half-maximal effect.

Sequence of Cytochrome P450 2D6 (Homo sapiens) (P10635 whole entry, looked up): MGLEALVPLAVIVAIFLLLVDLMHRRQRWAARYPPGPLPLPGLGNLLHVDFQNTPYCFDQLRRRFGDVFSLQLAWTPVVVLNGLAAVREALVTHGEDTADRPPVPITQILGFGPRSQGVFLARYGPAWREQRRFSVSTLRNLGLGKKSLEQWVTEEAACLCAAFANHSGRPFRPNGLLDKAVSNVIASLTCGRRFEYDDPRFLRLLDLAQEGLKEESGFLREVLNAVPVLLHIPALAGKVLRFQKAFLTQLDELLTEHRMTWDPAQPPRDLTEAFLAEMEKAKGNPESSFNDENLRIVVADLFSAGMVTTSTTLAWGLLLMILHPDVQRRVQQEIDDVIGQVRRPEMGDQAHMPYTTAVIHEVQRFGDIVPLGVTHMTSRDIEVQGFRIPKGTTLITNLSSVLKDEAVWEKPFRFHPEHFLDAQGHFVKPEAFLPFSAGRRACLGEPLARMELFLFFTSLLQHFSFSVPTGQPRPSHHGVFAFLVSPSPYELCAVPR
Sequence of Cytochrome P450 2C9 (Homo sapiens) (P11712 whole entry, looked up): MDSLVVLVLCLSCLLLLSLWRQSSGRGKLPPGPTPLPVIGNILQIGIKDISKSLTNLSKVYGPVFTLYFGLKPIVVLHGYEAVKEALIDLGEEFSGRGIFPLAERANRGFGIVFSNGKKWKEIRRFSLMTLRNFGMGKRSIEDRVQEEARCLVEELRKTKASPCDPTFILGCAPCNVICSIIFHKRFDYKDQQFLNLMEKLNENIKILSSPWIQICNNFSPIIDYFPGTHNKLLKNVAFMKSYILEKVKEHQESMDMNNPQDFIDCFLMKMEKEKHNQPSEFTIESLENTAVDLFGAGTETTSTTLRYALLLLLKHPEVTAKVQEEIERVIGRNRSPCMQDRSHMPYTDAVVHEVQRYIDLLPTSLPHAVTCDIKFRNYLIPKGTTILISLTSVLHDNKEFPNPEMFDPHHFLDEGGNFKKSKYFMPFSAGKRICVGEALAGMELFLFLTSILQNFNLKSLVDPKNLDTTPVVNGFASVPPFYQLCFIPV

`CC1(C)C(=O)C(C)(C)c2cc(C(=O)Nc3ccc(C(=O)O)cc3)ccc21`: the Potency result in assay [1], in assay [2], in assay [3] and in assay [4] was “inactive” each time.
In the case of `CCNC(=O)[C@H]1O[C@H](n2cnc3c(NCC(c4ccccc4)c4ccccc4)nc(C(=O)NCCNC(=O)NC4CCN(c5ccccn5)CC4)nc32)[C@H](O)[C@@H]1O`, the Potency in assay [1] is 23.9 µM (active); in assay [2] it was 3.79 µM (active). Further, the Potency entry in assay [3] and in assay [4] was “inactive” in each case.
Turning to `CCCCNC(=O)[C@@H]1Cc2ccccc2N1C(=O)[C@@H](N)CC`, the Potency entry in assay [1], in assay [2], in assay [3] and in assay [4] was “inactive” throughout.
As to `COc1ccc(C)c2sc(NC(=O)c3ccncc3)nc12`, the Potency in assay [1] is 6.74 µM (active); in assay [2], 0.849 µM (active). The Potency result in assay [3] and in assay [4] was “inactive” throughout.
Consider `Cc1[nH]cnc1C1CCN(c2nc3cccc4c3n2CCC4=O)CC1`, for which the Potency in assay [1] and in assay [2] was 9.52 µM (active) in each case. For the same compound, the Potency entry in assay [3] and in assay [4] was “inactive” in each case.
On to `CO[C@@H](Cc1ccc(OCCc2nc(-c3ccccc3)oc2C)c2ccsc12)C(=O)O`, for which the Potency result in assay [1], in assay [3] and in assay [4] was “inactive” throughout. In addition, the Potency in assay [2] is 26.8 µM (active).
With `C=C1CC[C@@H]2[C@](C)(CO)[C@H](O)CC[C@@]2(C)[C@@H]1C/C=C1/C(=O)OC[C@H]1O`, the Potency entry in assay [1] and in assay [2] was “inactive” each time. Besides, the Potency in assay [3] was 8.33 µM (active); in assay [4], 7.42 µM (active).
For `CCn1nnnc1NCc1ccc(C(C)C)cc1`, the Potency result in assay [1], in assay [3] and in assay [4] was “inactive” each time. Also, the Potency in assay [2] was 7.56 µM (active).
For the compound `CC(=O)N1CCN(NC(=O)c2ccc(F)cc2)CC1`, the Potency entry in assay [1], in assay [2], in assay [3] and in assay [4] was “inactive” each time.
For the compound `CN(C)C/C=C/C(=O)Nc1ccc(C(=O)Nc2cccc(Nc3ncc(Cl)c(-c4c[nH]c5ccccc45)n3)c2)cc1`, the Potency result in assay [1] is “inactive”. Moreover, the Potency is 7.56 µM (active) in assay [2]; 18.3 nM (active) and 52.5 nM (active) in assay [3]; 18.3 nM (active) and 46.8 nM (active) in assay [4].
In the case of `CC1(C)CC(=O)N(CCCCN2CCN(c3ncccn3)CC2)C(=O)C1`, the Potency result in assay [1], in assay [2], in assay [3] and in assay [4] was “inactive” in each case.
Turning to `CNC(=O)c1ccc(Nc2ncc(C(F)(F)F)c(NCc3nccnc3N(C)S(C)(=O)=O)n2)cc1`, in assay [1], the Potency result was “inactive”. In addition, the Potency was 3.79 µM (active) in assay [2]; 2.58 µM (active) and 1.66 µM (active) in assay [3]; 2.05 µM (active) and 1.86 µM (active) in assay [4].
On to `CON(C)C(=O)N1N=C(c2cc(F)ccc2F)S[C@@]1(CCCN)c1ccccc1`, for which the Potency in assay [1] was 19 µM (active); in assay [2] it was 3.01 µM (active); in assay [3], 9.2 nM (active) and 14.8 nM (active); in assay [4], 6.5 nM (active) and 13.2 nM (active).
In the case of `O=c1c2cccnc2n(-c2cccc([N+](=O)[O-])c2)c(=O)n1Cc1ccncc1`, the Potency in assay [1] was 1.51 µM (active); in assay [2] it was 0.268 µM (active). For the same compound, the Potency entry in assay [3] and in assay [4] was “inactive” each time.
For `CC(C)Nc1cc(-c2c[nH]c(C(=O)N[C@H](CO)c3cccc(Cl)c3)c2)c(Cl)cn1`, the Potency was 19 µM (active) in assay [1]; 4.77 µM (active) in assay [2]; 20.5 µM (active) and 2.95 µM (active) in assay [3]; 8.17 µM (active) and 2.95 µM (active) in assay [4].
Take `O=C(c1ccc(C#Cc2cccc(F)c2)cn1)N1CC2CC2C1` (centres undefined): the Potency in assay [1] is 16.9 µM (active); in assay [2], 23.9 µM (active). Further, the Potency entry in assay [3] and in assay [4] was “inactive” in each case.
Regarding `CN1Cc2c(N)cccc2C(c2ccccc2)C1` (centres undefined), the Potency in assay [1] is 7.76 µM (active). The Potency entry in assay [2], in assay [3] and in assay [4] was “inactive” in each case.
On to `CCc1c(CC(N)=O)c2cc(OCCCP(=O)(O)O)ccc2n1Cc1ccccc1`, for which the Potency result in assay [1], in assay [2], in assay [3] and in assay [4] was “inactive” in each case.
As to `Cc1cc(C)c(S(=O)(=O)N(Cc2ccc(-c3cccc(S(C)(=O)=O)c3)cc2)Cc2ccc(C(F)(F)F)o2)c(C)c1`, the Potency entry in assay [1], in assay [3] and in assay [4] was “inactive” throughout. Besides, the Potency in assay [2] is 0.268 µM (active).
As for `C[C@@H](Nc1cc(NS(=O)(=O)N2CCC2)nc(SCc2cccc(F)c2F)n1)[C@@H](O)CO`, the Potency entry in assay [1], in assay [2], in assay [3] and in assay [4] was “inactive” throughout.
Regarding `CCC(=O)N[C@@H]1Cc2ccccc2[C@H](c2ccccc2)C1`, the results for the Potency in assay [1] and in assay [2] were 9.52 µM (active) and 3.01 µM (active), respectively. The Potency result in assay [3] and in assay [4] was “inactive” throughout.
As to `CC(=O)c1cnc2ccc(-c3cc(Cl)c(O)c(Cl)c3)nc2c1NC1CCC(CN(C)C)CC1` (centres undefined), the Potency result in assay [1] and in assay [2] was “inactive” in each case. In addition, the Potency is 30.3 nM (active) and 3.7 nM (active) in assay [3]; 38.2 nM (active) and 3.7 nM (active) in assay [4].
For `O=C(O)c1n[nH]c2c1C[C@H]1C[C@@H]21`, the Potency entry in assay [1], in assay [2], in assay [3] and in assay [4] was “inactive” in each case.
Regarding `COc1cccc(-c2ccc([C@@H](Oc3cc(-c4ccc(C[C@H](N)C(=O)O)cc4)nc(N)n3)C(F)(F)F)cc2)c1`, the Potency entry in assay [1], in assay [3] and in assay [4] was “inactive” in each case. In assay [2], the Potency is 6.74 µM (active).
In the case of `Cc1cc(C)cc(NC(=O)Cc2ccc(OC(C)(C)C(=O)O)cc2)c1`, the Potency result in assay [1], in assay [2], in assay [3] and in assay [4] was “inactive” throughout.
On to `CNC(=O)O[C@H]1COc2ccc(N3CCN(C4COC4)CC3)cc2[C@@H]1NC(=O)c1ccc(F)cc1`, for which the Potency entry in assay [1], in assay [2], in assay [3] and in assay [4] was “inactive” throughout.
